Data as given in PubChem BioAssay.
Potency and affinity values are given separately. Values without a mark were called inactive. No rule for the calls is given here.

tested on: not listed separately; assay: A549 cell cytotoxicity, dose response, cytotoxicity control, plate reader, cherry-pick, antagonist series (AID 743412); details: series mostly up to 26 µM; activity change, negative = cytotoxicity: at the top concentration;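 also: 0% = neutral control wells and -100% = positive control wells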

| Structure (SMILES) | activity change, negative = cytotoxicity |
| --- | --- |
| Cc1ccc(S(=O)(=O)N2[C@@H](CO)CO[C@H]2CC(=O)OCc2ccccc2)cc1 | 75.5% |
| COCC#Cc1ccc2c(c1)O[C@H](CN(C)S(=O)(=O)c1cccc(F)c1)[C@@H](C)CN([C@H](C)CO)S2(=O)=O | -7.62% |
| Cc1noc2ncnc(Sc3ccc(Br)cc3)c12 | -14.9% |

tested on: not listed separately; assay: HepG2 cell cytotoxicity, dose response, cytotoxicity control, plate reader, cherry-pick, antagonist series (AID 743416); details: series mostly up to 26 µM; activity change, negative = cytotoxicity: at the top concentration;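 also: 0% = neutral control wells and -100% = positive control wells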

| Structure (SMILES) | activity change, negative = cytotoxicity |
| --- | --- |
| CCCNC(=O)COC(=O)c1ccccc1C(=O)c1ccc(Cl)c([N+](=O)[O-])c1 | -16.6% |
| COc1ccccc1N/C=C/c1onc(C)c1[N+](=O)[O-] | -3.14% |
| CCOc1ccc(-c2ccc(SCC)nn2)cc1 | 2.84% |
| COCCn1c(C)cc(C(=O)CSc2nnc3ccccn23)c1C | 3.49% |
| Cc1ccc(C#N)c(SCc2nnc(-c3ccc(Cl)cc3)o2)n1 | -88.7% |
| CN1CCN(c2ccc(NC(=O)N3CCc4ccccc43)cc2)CC1 | -13.8% |
| Cc1csc(NC(=O)c2ccc(N3CCCC3=O)cc2)n1 | -7.61% |
| C[C@H](CO)N1C[C@H](C)[C@H](CN(C)C(=O)Nc2cccc3ccccc23)OCCCC[C@H](C)Oc2ccc(NC(=O)c3ccccc3)cc2C1=O | -24.7% |
| CN(C)S(=O)(=O)c1cccc(NC(=O)COc2ccccc2C(=O)Nc2ccccc2)c1 | -2.23% |
| CCOc1ccc(C(=O)NCCc2ccccc2)cc1 | 3.32% |
| CCCCc1ccc(NC(=O)c2cnccn2)cc1 | 4.4% |
| N#C[C@@H]1[C@H](c2ccc(C#CC3CCCCC3)cc2)[C@@H](CO)N1C(=O)c1cccc(F)c1 | -11.4% [at 23.5 µM] |
| O=C(NCCc1ccc(Cl)cc1)c1ccc2c(c1)OCCO2 | 0.76% |
| CCCc1nc(SCC(=O)N2CCC(Cc3ccccc3)CC2)c2c(=O)n(C)c(=O)n(C)c2n1 | -4.75% |
| O=C(Nc1ccc(NC(=O)c2ccco2)nc1)c1ccco1 | -11.6% |
| COc1ccc(-c2cc(C(=O)Nc3cccc(O)c3)no2)cc1 | 2.72% |
| O=C(Cc1ccncc1)NCC[C@H]1CC[C@H](NC(=O)C2CCCC2)[C@H](CO)O1 | 4.24% |
| CC(C)CCNC(=O)C(c1ccc(O)cc1)N(Cc1cccs1)C(=O)C1COc2ccccc2O1 (stereo not drawn) | -10.9% |
| CSc1nnc(NC(=O)c2ccc3c(c2)OCO3)s1 | -8.43% |

| Structure (SMILES) | activity change, negative = cytotoxicity |
| --- | --- |
| COc1ccc(-n2cc(C(=O)c3ccccc3O)cn2)cc1 | -1.9% |
| Cc1ccc(S(=O)(=O)Nc2ccc3c(c2)CC(=O)N([C@H](C)CO)C[C@H](C)[C@H](CN(C)Cc2ccc(Cl)c(Cl)c2)O3)cc1 | -10.5% [at 23.5 µM] |
| N#C[C@@H]1[C@H](c2ccc(C#CC3CCCCC3)cc2)[C@@H](CO)N1S(=O)(=O)c1ccccc1 | -152% [at 23.5 µM] |
| Cc1ccccc1-c1ccc([C@H]2[C@@H](CO)N3CCCCN(S(=O)(=O)c4ccc(F)cc4)C[C@@H]23)cc1 | 27.6% [at 12 µM] |
| CC(=O)N1CCCCN2[C@H](CO)[C@H](c3ccc(-c4cccc(C)c4)cc3)[C@@H]2C1 | 4.34% |
| COc1ccc(S(=O)(=O)N(C)C[C@@H]2OCCCC[C@H](C)Oc3ccc(NS(=O)(=O)c4ccc(F)cc4)cc3C(=O)N([C@@H](C)CO)C[C@@H]2C)cc1 | 4.34% |
| COc1ccc(-c2cn3cc(C)ccc3n2)cc1F | -3.65% |
| COc1ccc(-n2ncc3c(N(C)C4CCCCC4)ncnc32)cc1 | -5.47% |
| C[C@H](CO)N1C[C@H](C)[C@H](CN(C)C(=O)Nc2cccc3ccccc23)OCCCC[C@H](C)Oc2ccc(NC(=O)CCC(F)(F)F)cc2C1=O | -24.7% |
| Cc1ccccc1C(=O)Nc1ccc2c(c1)OCCO2 | -9.68% |
| COc1ccc(S(=O)(=O)N(C)C[C@@H]2OCCCC[C@H](C)Oc3ccc(NS(=O)(=O)c4ccc(Cl)cc4)cc3C(=O)N([C@@H](C)CO)C[C@@H]2C)cc1 | -9.74% |
| COc1ccccc1N(Cc1ccccc1)S(=O)(=O)c1cccc(C(=O)Nc2cc(C)ccn2)c1 | -2.36% |
| Nc1ccc(-c2nc3ccc(N)cc3s2)cc1 | -15.1% |
| COCC(=O)N1CCCCN2[C@H](CO)[C@H](c3ccc(-c4cccc(C)c4)cc3)[C@@H]2C1 | -7.42% |
| Cc1ccc2nc(-c3ccc(NC(=O)C4CCCO4)cc3)[nH]c2c1 (stereo not drawn) | -2.44% |
| c1ccc(-c2cn3c4c(sc3n2)CCCC4)cc1 | -11.1% |
| CC1CCN(c2ccc(-c3cccs3)nn2)CC1 | 92.2% |
| CCCNC(=O)N1[C@H](C#N)[C@H](c2ccc(C#Cc3ccc(F)cc3)cc2)[C@H]1CO | -3.06% |

target: Melanocortin receptor 4 (Homo sapiens) (UniProt P32245); assay: MC4R antagonists, dose response, counter-screen for LGR2 antagonist project, cell-based, plate reader, cherry pick (AID 743444); details: MC4R-expressing cells, antagonist mode; series mostly up to 35 µM; activity change, negative = inhibition: at the top concentration

| Structure (SMILES) | activity change, negative = inhibition |
| --- | --- |
| Cc1ccc(S(=O)(=O)N2[C@@H](CO)CO[C@H]2CC(=O)OCc2ccccc2)cc1 | 31.3% |
| COCC#Cc1ccc2c(c1)O[C@H](CN(C)S(=O)(=O)c1cccc(F)c1)[C@@H](C)CN([C@H](C)CO)S2(=O)=O | 11.7% |
| Cc1noc2ncnc(Sc3ccc(Br)cc3)c12 | 35.7% |
